Among the data in PubChem BioAssay (Tox21) are Potency and outcome values, retold here.

Records with an inconclusive call do not appear. The source made the active and inactive calls. Unless noted, calls follow the shape of the dose curve; as a rule, active = well fitted curve in the direction sought with a large enough effect in the repeat runs; inconclusive = weak or mixed curves; inactive = no such curve, though single readings can be large; an effect the other way counts as inactive or inconclusive.

Assay [1] in a line: qHTS assay to identify small molecule antagonists of the thyroid receptor (TR) signaling pathway (AID 743065). Also: nearly all actives have a fitted effect of over 55% in size. Also: potency is read from the fitted curve at half-maximal effect. The method, boiled down: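 Antagonism measured as loss of luciferase signal in GH3 cells stably carrying a TRE-luciferase reporter, co-treated with compound and T3 (1 nM final) for 23.5 h at 37 C. Viability was read in the same well by CellTiter-Fluor.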
Background: In qHTS, concentration-response curves come from the screen itself.

In assay [2] the test system is thyroid hormone receptor (rat, GH3 cells). The experiment in a line: qHTS assay to identify small molecule agonists of the thyroid receptor (TR) signaling pathway (AID 743066; calls by dose curve).
In assay [3] the target is Estrogen receptor (Homo sapiens) (UniProt P03372). In words: qHTS assay to identify small molecule antagonists of the estrogen receptor alpha (ER-alpha) signaling pathway (AID 743069; active = well fitted curve in the direction sought with a large enough effect in the signal ratio in the repeat runs, not every such curve was filed as active; the % refers to the signal ratio). The method, boiled down: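 ER-alpha-UAS-bla GripTite HEK293 line; 2% charcoal-stripped FBS overnight; plated, 4 hr 37C/5% CO2; cpd in DMSO + 17beta-estradiol, 18 hr 37C; LiveBLAzer B/G FRET substrate 2 hr RT; fluorescence intensity.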

Assay [4] is described as follows: qHTS assay to identify small molecule antagonists of the estrogen receptor alpha (ER-alpha) signaling pathway - cell viability counter screen (AID 743074; calls by dose curve;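 also: HEK293 cells carrying ER-alpha-UAS-bla reporter stimulated with 17beta-estradiol; nearly all actives have a fitted effect of over 45% in size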).
The target of assay [5] is Estrogen receptor (Homo sapiens) (UniProt P03372). The experiment in a line: qHTS assay to identify small molecule agonists of the estrogen receptor alpha (ER-alpha) signaling pathway (AID 743075; calls by dose curve;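 also: HEK293 GripTite cells with ER-alpha and UAS-driven beta-lactamase reporter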).
The target is the same in assay [6]. In words: qHTS assay to identify small molecule agonists of the estrogen receptor alpha (ER-alpha) signaling pathway using the BG1 cell line (AID 743079). Also: nearly all actives have a fitted effect of over 20% in size.
The nature of assay [7]: qHTS assay to identify small molecule antagonists of the estrogen receptor alpha (ER-alpha) signaling pathway using the BG1 cell line (AID 743080; calls by dose curve; also: series mostly up to about 70 µM; nearly all actives have a fitted effect of over 25% in size). The method, boiled down: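 Antagonist mode: compounds in DMSO were pinned onto BG1-Luc-4E2 cells alongside 17beta-estradiol agonist, incubated 21.5 h, and ERE-driven luciferase measured with ONE-Glo. Cytotoxicity was multiplexed using CellTiter-Fluor fluorescence.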

Assay [8] can be described thus: qHTS assay to identify small molecule antagonists of the estrogen receptor alpha (ER-alpha) signaling pathway using the BG1 cell line - cell viability counter screen (AID 743081).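 Also: compound given together with 17beta-estradiol as the ER stimulus; series mostly up to about 70 µM; nearly all actives have a fitted effect of over 45% in size.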
Another assay concerns the target Aromatase (Homo sapiens) (UniProt P11511). In words: qHTS assay to identify aromatase inhibitors (AID 743083). Also: series mostly up to about 70 µM; nearly all actives have a fitted effect of over 55% in size.
A short description of assay [9]: qHTS assay to identify aromatase inhibitors - cell viability counter screen (AID 743084).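 Also: cells stimulated with testosterone during compound exposure; nearly all actives have a fitted effect of over 55% in size.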
The target in assay [10] is Aryl hydrocarbon receptor (Homo sapiens) (UniProt P35869). The experiment in a line: qHTS assay to identify small molecule that activate the aryl hydrocarbon receptor (AhR) signaling pathway (AID 743085).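 Also: HG2L7.5c1 human HepG2 liver cells with stably integrated DRE-driven firefly reporter; series mostly up to about 70 µM; nearly all actives have a fitted effect of over 15% in size.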 The method, boiled down: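 AhR agonist activity is inferred from enhanced light output of a DRE-controlled firefly luciferase reporter in HepG2 cells, measured with ONE-Glo following 24 h treatment at 37C.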

Assay [11] is described as follows: qHTS assay to identify small molecule that activate the aryl hydrocarbon receptor (AhR) signaling pathway - cell viability counter screen (AID 743086). Also: series mostly up to about 70 µM; nearly all actives have a fitted effect of over 45% in size. The method, boiled down: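 Cytotoxicity counter screen: CellTiter-Fluor signal (30 min, 37 C) in 4000 HepG2 cells/well carrying the DRE-luciferase reporter, following 24 h compound exposure at 37 C.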
The target in assay [12] is Peroxisome proliferator-activated receptor gamma (Homo sapiens) (UniProt P37231). The experiment in a line: qHTS assay to identify small molecule agonists of the peroxisome proliferator-activated receptor gamma (PPARg) signaling pathway (AID 743094; active = well fitted activation curve with a large enough effect in the signal ratio in the repeat runs, not every such curve was filed as active; the % refers to the signal ratio). The method, boiled down:
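Compounds dissolved in DMSO were added to PPARg UAS-bla HEK293H cells for 17 h at 37C, and reporter expression was quantified by fluorescence intensity after 1 h with LiveBLAzer B/G FRET substrate.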

Assay [13] has the same target. The experiment in a line: qHTS assay to identify small molecule antagonists of the peroxisome proliferator-activated receptor gamma (PPARg) signaling pathway (AID 743191; calls by dose curve; also: series mostly up to about 63 µM; nearly all actives have a fitted effect of over 30% in size). The method, boiled down:
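Beta-lactamase reporter under UAS control in HEK293H PPARg-bla cells; compound treatment 17 h at 37C. Read-out: fluorescence intensity after 1 h room-temperature incubation with LiveBLAzer B/G FRET substrate.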

Assay [14] can be described thus: qHTS assay to identify small molecule antagonists of the peroxisome proliferator-activated receptor gamma (PPARg) signaling pathway - cell viability counter screen (AID 743194). Also: nearly all actives have a fitted effect of over 55% in size. The method, boiled down:
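Viability was measured as CellTiter-Glo luminescence in GeneBLAzer PPARg UAS-bla HEK293H cells. These cells had been exposed 17 h at 37 C to compounds together with rosiglitazone at 50 nM final, with the beta-lactamase readout taken in the same wells.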

Assay [15] can be described thus: qHTS assay for small molecule agonists of the antioxidant response element (ARE) signaling pathway (AID 743202; active = well fitted activation curve with a large enough effect in the signal ratio in the repeat runs, not every such curve was filed as active; the % refers to the signal ratio). The method, boiled down: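 Quantitative high-throughput format in HepG2 cells bearing an integrated ARE-beta-lactamase reporter. Compound exposure lasted 16 h at 37 C, and fluorescence was read 2 h after adding LiveBLAzer B/G substrate at room temperature.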

The nature of assay [16]: qHTS assay for small molecule agonists of the antioxidant response element (ARE) signaling pathway - cell viability counter screen (AID 743203; calls by dose curve; also: nearly all actives have a fitted effect of over 55% in size). The method, boiled down:
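Following 16 hrs of compound treatment at 37C, HepG2 cells with an ARE-controlled beta-lactamase gene were lysed with CellTiter-Glo. Luminescence was read after 30 min at room temperature.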

Assay [17] in a line: qHTS assay for small molecule activators of the heat shock response signaling pathway - cell viability counter screen (AID 743209). Also: nearly all actives have a fitted effect of over 50% in size. The method, boiled down: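 Readout: CellTiter-Glo luminescence, 30 min at room temperature. System: HSE-bla HeLa cells, 1500/well, plated overnight. Treatment: compounds in DMSO, 5 h at 37 C.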
Assay [18] is described as follows: qHTS assay for small molecule activators of the heat shock response signaling pathway (AID 743210; active = well fitted activation curve with a large enough effect in the signal ratio in the repeat runs, with a control signal flat, not every such curve was filed as active; the % refers to the signal ratio;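 also: HeLa cells with beta-lactamase reporter driven by heat shock elements; series mostly up to about 63 µM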). The method, boiled down: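 HeLa HSE-bla cells, overnight plating; cpd in DMSO 5 h, 37 C; LiveBLAzer B/G FRET substrate 2.5 h RT; fluorescence intensity read.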
Assay [19] can be described thus: qHTS assay to identify small molecule agonists of the peroxisome proliferator-activated receptor delta (PPARd) signaling pathway - cell viability counter screen (AID 743211). Also: nearly all actives have a fitted effect of over 55% in size. The method, boiled down: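 qHTS cell viability: PPARd-bla HEK293H; 17 h cpd, 37C; CellTiter-Glo, luminescence at 30 min RT.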

Chain of Aromatase (Homo sapiens) (P11511 whole entry, looked up): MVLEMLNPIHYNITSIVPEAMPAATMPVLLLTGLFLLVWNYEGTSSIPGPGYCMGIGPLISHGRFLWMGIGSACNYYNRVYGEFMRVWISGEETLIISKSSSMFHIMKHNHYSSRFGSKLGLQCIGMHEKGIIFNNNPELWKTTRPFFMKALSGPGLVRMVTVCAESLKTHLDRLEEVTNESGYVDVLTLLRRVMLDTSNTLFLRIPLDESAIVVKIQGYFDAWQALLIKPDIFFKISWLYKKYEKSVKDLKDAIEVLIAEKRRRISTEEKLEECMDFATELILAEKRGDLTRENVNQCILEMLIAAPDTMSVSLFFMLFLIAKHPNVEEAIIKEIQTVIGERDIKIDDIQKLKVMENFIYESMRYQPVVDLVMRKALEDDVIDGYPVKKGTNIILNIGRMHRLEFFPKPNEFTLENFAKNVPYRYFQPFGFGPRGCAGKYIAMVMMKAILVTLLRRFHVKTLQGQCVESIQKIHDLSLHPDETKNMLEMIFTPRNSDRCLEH
Chain of Aryl hydrocarbon receptor (Homo sapiens) (P35869 whole entry, looked up): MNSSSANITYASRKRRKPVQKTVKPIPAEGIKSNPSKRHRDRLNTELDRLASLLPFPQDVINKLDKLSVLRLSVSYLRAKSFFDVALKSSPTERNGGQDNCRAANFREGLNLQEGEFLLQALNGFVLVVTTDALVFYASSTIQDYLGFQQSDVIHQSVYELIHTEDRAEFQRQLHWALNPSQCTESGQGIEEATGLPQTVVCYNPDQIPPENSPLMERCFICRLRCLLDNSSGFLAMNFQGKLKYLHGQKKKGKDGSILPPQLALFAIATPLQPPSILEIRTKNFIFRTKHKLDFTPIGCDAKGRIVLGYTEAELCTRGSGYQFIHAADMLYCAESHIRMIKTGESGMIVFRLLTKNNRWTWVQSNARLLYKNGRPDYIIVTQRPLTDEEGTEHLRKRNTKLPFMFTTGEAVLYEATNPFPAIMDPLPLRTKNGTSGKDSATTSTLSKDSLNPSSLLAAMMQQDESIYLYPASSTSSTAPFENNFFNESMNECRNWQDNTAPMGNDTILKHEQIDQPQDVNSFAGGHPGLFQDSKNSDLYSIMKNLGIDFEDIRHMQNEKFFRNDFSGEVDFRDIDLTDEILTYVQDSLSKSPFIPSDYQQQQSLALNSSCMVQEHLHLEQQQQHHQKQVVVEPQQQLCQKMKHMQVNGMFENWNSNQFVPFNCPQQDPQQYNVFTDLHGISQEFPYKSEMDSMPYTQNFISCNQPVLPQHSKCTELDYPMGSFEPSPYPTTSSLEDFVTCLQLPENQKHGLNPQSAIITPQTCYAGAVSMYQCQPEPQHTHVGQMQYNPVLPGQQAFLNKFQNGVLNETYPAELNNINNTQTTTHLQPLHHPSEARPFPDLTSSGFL
Chain of Peroxisome proliferator-activated receptor gamma (Homo sapiens) (P37231 whole entry, looked up): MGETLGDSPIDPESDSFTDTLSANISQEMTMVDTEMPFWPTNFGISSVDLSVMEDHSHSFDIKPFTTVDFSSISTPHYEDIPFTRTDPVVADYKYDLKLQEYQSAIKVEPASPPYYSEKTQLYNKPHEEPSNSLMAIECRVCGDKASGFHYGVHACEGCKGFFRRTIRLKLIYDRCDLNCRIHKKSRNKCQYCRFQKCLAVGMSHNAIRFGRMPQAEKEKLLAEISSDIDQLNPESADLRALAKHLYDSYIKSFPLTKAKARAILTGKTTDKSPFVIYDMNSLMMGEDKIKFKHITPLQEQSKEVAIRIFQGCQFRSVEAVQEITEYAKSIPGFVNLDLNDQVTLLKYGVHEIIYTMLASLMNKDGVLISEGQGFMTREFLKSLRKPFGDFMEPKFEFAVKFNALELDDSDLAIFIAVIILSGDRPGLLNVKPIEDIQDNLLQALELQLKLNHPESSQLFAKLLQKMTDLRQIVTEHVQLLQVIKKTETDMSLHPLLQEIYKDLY
Chain of Estrogen receptor (Homo sapiens) (P03372 whole entry, looked up): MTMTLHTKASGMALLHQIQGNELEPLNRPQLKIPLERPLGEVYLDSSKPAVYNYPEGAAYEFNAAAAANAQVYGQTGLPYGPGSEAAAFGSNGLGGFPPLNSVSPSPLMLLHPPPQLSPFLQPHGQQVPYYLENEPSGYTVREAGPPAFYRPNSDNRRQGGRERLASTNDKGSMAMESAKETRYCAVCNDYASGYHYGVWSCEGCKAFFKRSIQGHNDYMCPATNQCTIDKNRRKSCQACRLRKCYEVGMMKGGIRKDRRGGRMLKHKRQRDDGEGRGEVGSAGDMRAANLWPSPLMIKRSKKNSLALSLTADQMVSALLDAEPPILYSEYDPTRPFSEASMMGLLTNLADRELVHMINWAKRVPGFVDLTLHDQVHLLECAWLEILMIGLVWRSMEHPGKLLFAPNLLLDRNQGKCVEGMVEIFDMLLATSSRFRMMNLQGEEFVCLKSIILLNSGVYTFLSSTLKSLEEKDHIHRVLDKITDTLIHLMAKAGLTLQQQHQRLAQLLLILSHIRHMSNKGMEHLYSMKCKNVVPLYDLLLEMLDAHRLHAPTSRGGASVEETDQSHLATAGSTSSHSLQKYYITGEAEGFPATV

For the compound `O=C(O)c1cc(C(=O)O)cc(C(=O)O)c1`, the Potency result in assay [1], in assay [3], in assay [4], in assay [5], in assay [6] and in [7] was “inactive” in each case. Moreover, the Potency entry in [9], in [10], in [11], in [12], in assay [13] and in [15] was “inactive” in each case. Besides, the outcome (in [2]; in assay [8]; with Aromatase (Homo sapiens); in assay [14]; in assay [16]; in assay [17]) was inactive. Moreover, the result in assay [18] and in [19] was inactive.
On to `CN1CCC(=C2c3ccccc3CCc3cccnc32)CC1`, for which, in assay [1], the Potency was 23.7 µM (active). The call (in assay [2]; in assay [8]; with Aromatase (Homo sapiens); in [14]; in assay [16]; in assay [17]) was inactive. For the same compound, the result in assay [18] and in assay [19] was inactive. The Potency result in assay [3], in [4], in assay [5], in assay [6], in assay [7] and in assay [9] was “inactive” in each case. Also, the Potency entry in assay [10], in [11], in assay [13] and in assay [15] was “inactive” in each case.
Regarding `CCOC(=O)C1=NOC(c2ccccc2)(c2ccccc2)C1`, the Potency result in assay [1], in [3], in [4], in assay [5], in assay [6] and in assay [7] was “inactive” throughout. The Potency result in assay [9], in assay [10], in [11], in assay [12], in assay [13] and in assay [15] was “inactive” each time. For the same compound, the result (in [2]; in assay [8]; in the assay with Aromatase (Homo sapiens); in assay [14]; in [16]; in assay [17]) was inactive. In addition, the outcome in assay [18] and in assay [19] was inactive.
Take `O=C(CO)[C@@H](O)[C@H](O)[C@H](O)CO`: the Potency result in assay [1], in [3], in assay [4], in assay [5], in assay [6] and in assay [7] was “inactive” each time. Also, the Potency entry in [9], in assay [10], in [11], in assay [12] and in assay [15] was “inactive” in each case. The outcome (in [2]; in assay [8]; with Aromatase (Homo sapiens); in assay [14]; in assay [18]; in assay [19]) was inactive.
In the case of `CC(C)CCCO`, the Potency result in assay [1], in assay [3], in assay [4], in assay [5], in [6] and in assay [7] was “inactive” throughout. Also, the Potency result in [9], in assay [10], in [11], in [12] and in assay [15] was “inactive” in each case. Besides, the outcome (in [2]; in [8]; with Aromatase (Homo sapiens); in assay [14]; in assay [16]; in [17]) was inactive. Further, the call in assay [18] and in assay [19] was inactive.
As to `CC(=O)Oc1cccc(C)c1`, the Potency result in assay [1], in [3], in assay [4], in assay [5], in assay [6] and in [7] was “inactive” in each case. Moreover, the Potency result in assay [9], in assay [10], in assay [11], in assay [12] and in assay [13] was “inactive” each time. Further, the compound was called inactive (in assay [2]; in [8]; in the assay with Aromatase (Homo sapiens); in [14]; in assay [16]; in [17]). Besides, the outcome in [18] and in assay [19] was inactive.
Take `CCCCOC(=O)CCC(C)=O`: the Potency result in assay [1], in assay [3], in [4], in [5], in assay [6] and in [7] was “inactive” throughout. The Potency entry in [9], in [10], in assay [11], in assay [12] and in assay [15] was “inactive” each time. For the same compound, the call (in assay [2]; in [8]; in the assay with Aromatase (Homo sapiens); in [14]; in [16]; in assay [17]) was inactive. Moreover, the compound was called inactive in assay [19].
